# Source: PubChem BioAssay (several laboratories)
# IDE cell activ = IDE (human) activation, cell-based | hit rate 0.073% among 340,000 | activation, % at 5.96 µM | HEK cells, FAbeta-B cleavage, fluorescence polarization; 0% vehicle, 100% cell-free pure enzyme wells;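 active = activation above the mean of all tested compounds plus 3 SD, set per screening campaign, cut at about 17% in these data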
# IDE cell inh = inhibits human insulin-degrading enzyme in HEK cells | P14735 | FAbetaB cleavage, fluorescence polarization | inhibition, % at 5.59 µM | hit rate 0.41% among 320,000;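 active = percent inhibition above the average of all tested compounds plus 3 SD, set per screening campaign, cut at about 16% in these data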;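 note: IDE supplied by intact live HEK cells; FP after avidin binding of uncleaved biotin substrate so inhibition keeps polarization high; 0% = DMSO wells and 100% = 60 µM reference IDE inhibitor Ii1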
# MEX-5 binding = C. elegans MEX-5 TCR-2 RNA binding activity; AID 1832; hit rate 0.38% among 300,000; Q9XUB2; MEX-5/FITC-TCR2 RNA binding, fluorescence polarization; active compounds read low; activity score (negative = inhibition of binding), % at 10 µM;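 active = inhibition past about -25% in most replicates, and total fluorescence under double the plate's negative control median, limit read from the data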;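 note: 0% = DMSO and -100% = 5 µM competing unlabeled TCR2 RNA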
# Target sequence (Q9XUB2 whole entry, looked up): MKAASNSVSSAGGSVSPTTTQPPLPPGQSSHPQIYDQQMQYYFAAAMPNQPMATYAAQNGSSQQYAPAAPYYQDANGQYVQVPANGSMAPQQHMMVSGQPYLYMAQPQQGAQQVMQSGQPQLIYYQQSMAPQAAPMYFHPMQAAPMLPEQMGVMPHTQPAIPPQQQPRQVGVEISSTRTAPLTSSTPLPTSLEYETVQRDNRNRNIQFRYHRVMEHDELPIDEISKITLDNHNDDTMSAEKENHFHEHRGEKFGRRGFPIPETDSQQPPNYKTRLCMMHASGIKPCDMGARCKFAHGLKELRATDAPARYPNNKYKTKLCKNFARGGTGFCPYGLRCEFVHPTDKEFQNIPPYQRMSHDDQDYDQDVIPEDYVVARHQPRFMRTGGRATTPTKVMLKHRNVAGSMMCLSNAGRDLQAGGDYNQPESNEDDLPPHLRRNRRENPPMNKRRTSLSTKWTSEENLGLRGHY
# MCL1 BIM primary = inhibitors of human MCL1 binding to BIM-BH3 peptide; GST-MCL1 / FITC-Bim-BH3 fluorescence polarization; hit rate 0.68% among 320,000; inhibition, % at 10.9 µM; Q07820;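 active = inhibition above the mean inhibition of all tested compounds plus 3 SD, set per campaign, cut at about 40% in these data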;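 note: 0% = DMSO wells and 100% = unlabeled Bim-BH3 peptide control; higher means more loss of mP so more displacement of Bim peptide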
# GLD-1 RNA inh = GLD-1-TGE RNA interaction inhibition (C. elegans) | AID 2280 | hit rate 0.44% among 320,000 | inhibition, % at 5.96 µM | purified GLD-1 + fluorescein TGE RNA, fluorescence polarization | Q17339;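 active = percent inhibition above a per-plate cutoff, the plate mean of test compounds plus 3 SD, cut at about 30% in these data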;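 note: 0% = DMSO wells with GLD-1 and probe and 100% = wells lacking GLD-1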
# BCLXL inh = blocks human Bcl-xL binding to Bim BH3 peptide | Q07817 | hit rate 0.7% among 320,000 | GST-Bcl-xL / FITC-Bim BH3 peptide fluorescence polarization | inhibition, % at 10.9 µM;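 active = inhibition above the mean of all tested compounds plus 3 SD, cutoff set per campaign, cut at about 30% in these data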;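 note: 0% = DMSO wells and 100% = unlabeled Bim-BH3 peptide competitor; inhibitors lower millipolarization by displacing the labeled peptide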
# GLD1 RNA confirm = confirmation of C. elegans GLD-1 TGE RNA binding inhibitors. shares compounds with GLD-1 RNA inh. GLD-1/FL-TGE RNA fluorescence polarization, biochemical. inhibition, % at 5.96 µM. hit rate 10% among 550. AID 2459;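 active = average inhibition across triplicates above the hit cutoff set in the primary screen, cut at about 32% in these data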;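 note: 0% = GLD-1 with RNA probe and DMSO and 100% = wells lacking GLD-1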
# * hit, by the source's call; nt = no result given. In the library only some 1.5% were active in any assay of this set; here they are far more common.
SMILES,IDE cell activ,IDE cell inh,MEX-5 binding,MCL1 BIM primary,GLD-1 RNA inh,BCLXL inh,GLD1 RNA confirm
Nc1c(C(=O)O)ccc2c1C(=O)c1ccccc1C2=O,-1,-2,-13,13,8,13,nt
COc1cc(C(=O)NCCC(=O)NCc2c(F)cc(F)cc2F)cc(OC)c1OC,1,2,-1,10,2,9,nt
COCCCN1CN(S(=O)(=O)c2ccc(Cl)cc2)c2nc3ccccc3nc21,3,4,0,26,34*,29,0
CC(C)(C)c1ccc(C2=CC(c3ccccc3F)n3ncnc3N2)cc1 (stereo not given),2,-2,-2,6,10,6,nt
Cc1cccc(OCCNc2ccc([N+](=O)[O-])cn2)c1,0,3,-1,-4,32*,2,5
CC1(C)CC(OC(=O)c2ccco2)CC(C)(C)N1O,4,-2,0,28,35*,43*,-6
CCCn1c(C)cc(C(=O)CN2C(=O)c3cccc(N)c3C2=O)c1C,-2,-3,nt,25,35*,28,-1
c1ccc(C2CC(c3ccccc3)C(c3ccccc3)N2)cc1 (stereo not given),-1,4,2,-10,-8,2,nt
CC1(C)CC(=O)C/C(=N/NC(=O)COc2ccc3ccccc3c2Br)C1,1,0,-5,14,31*,5,1
Cc1ccccc1OC(=O)C1C(c2ccccc2)C(C(=O)O)C1c1ccccc1 (stereo not given),1,-3,2,-7,39*,-2,3
CCCCCCOc1ccc(C(=O)O)cc1C#N,4,0,1,9,40*,3,-3
Oc1ccc(/C=N/Nc2cc(N3CCCC3)nc(N3CCCC3)n2)cc1,0,-5,1,24,39*,17,38*
CC(C)C(NS(=O)(=O)c1ccccc1F)C(=O)OCC(=O)NCc1ccco1 (stereo not given),6,nt,nt,nt,nt,nt,nt
CC1=C(C(=O)OCC(C)C)C(c2cc3c(cc2Br)OCO3)NC(=O)N1C (stereo not given),-1,-5,-1,6,7,3,nt
O=C(Cc1ccccc1)NCC(=O)N/N=C/c1ccc(C(=O)O)cc1,-2,2,-2,7,4,1,nt
CSc1ccc(C=NNc2ccc(S(=O)(=O)Nc3ccccc3C(=O)O)cc2[N+](=O)[O-])cc1,1,-2,nt,nt,2,nt,nt
COc1cc(/C=C2\CCCc3c2nc2ccccc2c3C(=O)O)cc([N+](=O)[O-])c1O,4,-7,-8,21,1,17,nt
CN1CCN(c2ccc(CNS(=O)(=O)c3ccsc3)cc2)CC1,nt,-2,0,6,6,9,nt
Cc1cc2c(c(=O)o1)C(c1ccc([N+](=O)[O-])o1)C(C#N)=C(N)O2 (stereo not given),nt,6,-11,47*,36*,46*,-6
CCc1ccc[n+](-c2[nH]c(=O)sc2/C=N/N=C(\N)[O-])c1,0,7,-3,0,4,3,nt
CCN(CC)c1ccc2cc(C(N)=O)c(=O)oc2c1,-2,-1,28,-35,-55,-15,nt
Cc1cc2cc(CNS(=O)(=O)c3ccccc3)ccc2n1C,4,1,-1,47*,54*,36*,11
Cc1ccccc1NC(=O)c1cccc(NC(=O)c2ccccc2C(=O)O)c1,3,-1,-5,1,2,5,nt
Cc1noc(C)c1S(=O)(=O)N(CC(=O)NCCc1ccccc1)c1ccc(C(C)C)cc1,6,5,-2,1,48*,5,1
C=CCn1ccc2c([N+](=O)[O-])cccc2c1=O,2,-2,1,5,-1,0,nt
SMILES,IDE cell activ,IDE cell inh,MEX-5 binding,MCL1 BIM primary,GLD-1 RNA inh,BCLXL inh,GLD1 RNA confirm
Cc1ccc(C2C=C(c3ccccc3)Nc3ncnn32)cc1 (stereo not given),1,9,2,23,33*,24,1
COc1cccc(NC(=S)N(CCc2c(C)[nH]c3ccc(C)cc23)Cc2cccs2)c1,2,4,-5,0,2,-2,nt
CN(CCO)c1nc(N)c2c(N)nc3c(c2c1C#N)CC(=O)N3C1CCCC1,nt,-1,-5,38,-1,26,nt
COc1ccc(CNCCC(c2ccccc2)C2CCOC(C)(C)C2)cc1 (stereo not given),-3,4,1,0,49*,3,2
CC(=O)Oc1cccc2c1C(=O)c1c(OC(C)=O)cc(C(=O)O)cc1C2=O,7,1,-16,10,52*,19,41*
COc1ccccc1Oc1c(C)oc2c(CN3CCN(CCO)CC3)c(O)ccc2c1=O,nt,6,0,112*,61*,95*,1
O=C1/C(=C/C=C/c2ccco2)SC(=S)N1c1ccc(O)cc1,-1,1,-1,28,-10,14,nt
O=C(OCC(=O)N1CCCc2ccccc21)c1ccc(S(=O)(=O)C(F)F)cc1,2,0,1,-7,0,-12,nt
O=C(COc1ccc(Cl)cc1)Nc1c(-c2cccs2)nc2ccccn12,1,-9,2,-18,-4,-5,nt
COc1ccc2nc(N3CCCCC3)c(C#N)cc2c1,3,0,-21,27,46*,32*,65*
Cc1cnc(NC(=O)Cc2ccc(S(=O)(=O)N3CCOCC3)s2)s1,0,2,nt,nt,48*,nt,-5
COc1ccc(OC)c(-c2cc(C(=O)Nc3ccccc3C(N)=O)c3ccccc3n2)c1,nt,7,1,1,34*,5,-2
O=C(O)Cn1c2c(c3ccccc31)CCCC2,6,4,-11,48*,33*,39*,25
Cc1ccc(NC(=O)CN2CCN(c3ccccn3)CC2)cc1S(=O)(=O)N(C)C,4,1,0,-5,54*,0,-1
COc1ccc(NC(=O)Cc2ccccc2)cn1,-1,8,-12,40*,36*,38*,35*
CCOc1ccc(CCNC(=O)CS(=O)Cc2nc(-c3ccccc3C)oc2C)cc1OCC (stereo not given),4,3,1,-4,-1,2,nt
COC(=O)c1c(C)nc2nonc2c1N,7,-1,0,3,1,5,nt
CC1(C)CC(=O)C2=C(C1)Nc1cc(Cl)ccc1S2,-5,5,-5,20,35*,34*,5
Nc1n[nH]c2cc(=O)n(-c3ccc(Cl)cc3)nc12,1,7,-18,28,35*,26,17
